Laboratory results: PubChem BioAssay AID504334 (NMMLSC, 2011)
Values joined by “and” are separate entries in the source; they are usually repeats but may differ in a detail not shown here. Equal entries are not always repeated. Values without a mark were called inactive. Active and inactive are the calls of the source.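 The calls were made as follows: active = response relative to DMSO over 150%; inconclusive = yeast strain with under 70 recorded events; inactive = the rest.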

Assay: yeast AGP1-GFP fluorescence change, single-dose confirmation – cell-based, flow cytometry, S. cerevisiae, cherry pick set 3 (AID 504334);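 also: median GFP fluorescence per well by flow cytometry over the all cells gate; ratio of sample to mean DMSO control signal so DMSO = 100% not 0%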
Conditions: S. cerevisiae AGP1-GFP strain, 3 h, at 10 µM, hits give high values

Row | SMILES | percent response vs DMSO
1 | COc1cccc(N/C(C)=C/C(=O)c2ccc(Br)cc2)c1 | 101%
2 | COc1cccc2c(O)cc(=O)n(C)c12 | 99.1%
3 | COc1ccc(-c2cc(C(F)(F)F)nc(S(C)(=O)=O)n2)cc1OC | 106% and 113%
4 | CCCC(=O)Nn1cnc2c(c1=O)C1(CCCCC1)Cc1ccccc1-2 | 102%
5 | COc1ccc(OC)c(Nc2nc(NCCC(C)C)nc(N)c2[N+](=O)[O-])c1 | 98.4%
6 | Cc1ccc(C(=O)/C=C/Nc2cccc(O)c2)cc1 | 96.8%
7 | CC1=NNC(=O)/C1=C\c1cn(-c2ccccc2)nc1-c1ccc(F)cc1 | 108%
8 | COc1ccccc1Nc1nc(NCC(C)C)nc(N)c1[N+](=O)[O-] | 101%
9 | Oc1ccc(Cl)c2cccnc12 | 109%
10 | OCCN1CCN(c2ncnc3ccc(Br)cc23)CC1 | 99.8%
11 | CNc1nc(C)c([N+](=O)[O-])c(Nc2ccc(OC)cc2)n1 | 99.4%
12 | Cc1cccc(Nc2cc(=O)[nH]c(=O)[nH]2)c1C | 99.4%
13 | CCc1c(C)nc2c(OC)cccc2c1Cl | 99.4%
14 | CC(=O)NCCOc1cccc2cccnc12 | 101%
15 | COc1ccccc1Nc1nc(NCCCN(C)C)nc(N)c1[N+](=O)[O-] | 102%
16 | COc1ccc(NC(=O)O/N=C2/CCCc3ccc(OC)cc32)cc1 | 95.8%
17 | Cc1cccc(N/C=C/C(=O)c2ccc(Cl)cc2)c1 | 95.4%
18 | Nn1cnc2c(c1=O)C1(CCCCC1)Cc1ccccc1-2 | 94.1%
19 | COc1ccccc1-c1cc(C(F)(F)F)nc(S(=O)(=O)CCCC(=O)NC(C)C)n1 | 104% and 99.8%
20 | COC1=C/C(=C/c2c(N)n3cc(C)sc3nc2=O)C=CC1=O | 100%

Row | SMILES | percent response vs DMSO
21 | COc1ccccc1Nc1nc(NCCO)nc(N)c1[N+](=O)[O-] | 99.1%
22 | O=C(O)CCCCCNc1ncnc2ccc(Br)cc12 | 101%
23 | Nc1cc(C(=O)O)c(N)c2c1C(=O)c1ccccc1C2=O | 102%
24 | COc1cccc2c(=O)c(C(=O)O)c[nH]c12 | 94.1%
25 | COc1ccccc1OCc1cc(C(=O)N2CCN(C)C(c3ccccc3)C2)no1 (centres undefined) | 98.8%
26 | CCCOCc1ccc(O)c2ncccc12 | 99.8%
27 | C/C(=C\C(=O)c1ccc(C)cc1)Nc1cccc(O)c1 | 101%
28 | Nc1c(C(=O)O)ccc2c1C(=O)c1ccccc1C2=O | 114%
29 | Cc1ccc(NC(=O)O/N=C2\CCCCC2c2ccc([N+](=O)[O-])cc2[N+](=O)[O-])cc1 (centres undefined) | 100%
30 | O=C(Nc1cccc2ccccc12)ON=C1CCCCC1 | 99.8%
31 | COc1ccc(OC)c2c(=O)cc(C(=O)O)[nH]c12 | 102%
32 | CCc1sc(C(=O)Nc2nc(-c3ccccn3)cs2)cc1C | 111%
33 | CS(=O)(=O)c1nc(-c2ccc(F)cc2)cc(C(F)(F)F)n1 | 114%
34 | COc1cc(OC)cc(C(=O)Nc2ccc(-c3nc4ccccc4o3)cc2)c1 | 99.1%
35 | O=C(Nc1nc(-c2ccccn2)cs1)c1ccccc1-n1cnnn1 | 100%
36 | O=C(O)c1ccc(C=NNC(=O)c2cccc3ccccc23)cc1 | 107%
37 | COC(=O)COc1c(Cl)cc(Cl)c2ccc(C)nc12 | 105%
38 | CC1=CN2C(=N)/C(=C/c3ccc([N+](=O)[O-])o3)C(=O)N=C2S1 | 569% (active)
39 | CCN(CC)c1ncnc2ccc(Br)cc12 | 97.8%
